From paper PMC5540273 (PLoS ONE, 2017)

Experiments:
Details in all cases: concentration: 1 μM,replicates: in singlicate; n = 1
[1] = system: BMX
[2] = system: BRAF
[3] = system: T1, BRK
T1 construct: gene PTK6

[4] = system: BRSK1
[5] = system: BRSK2
[6] = system: BTK
[7] = system: BUB1
[8] = system: CAMK1B
[9] = system: CAMK1D
[10] = system: CAMK1G
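Note: KINOMEscan kinase panel screen.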

SMILES	%Inh [1] [%]	%Inh [2] [%]	%Inh [3] [%]	%Inh [4] [%]	%Inh [5] [%]	%Inh [6] [%]	%Inh [7] [%]	%Inh [8] [%]	%Inh [9] [%]	%Inh [10] [%]
COc1cc(Nc2nccc(N3CCC(NC(=O)c4cccc(C#N)c4)C3)n2)cc(OC)c1OC (stereo not drawn) [GSK1379751]	0	0	0	0	100	0	61	22	0	0
C[C@@H](Oc1cc(-n2cnc3cc(-c4cnn(C)c4)ccc32)sc1C(N)=O)c1ccccc1Cl [GSK580432]	22	0	0	82	93.3	0	27	22	31	26
NC(=O)c1ccc(-c2cc3ncnc(SCC(=O)O)c3s2)cc1	15	0	0	0	0	8	18	0	5	0
Cc1ccn2nc(-c3ccc(F)cc3)c(-c3ccncc3)c2c1.Cl [GW457859]	8	49	0	0	0	22	87	30	1	0
CN(c1cccc(CNc2nc(Nc3ccc4c(c3)CC(=O)N4)ncc2C(F)(F)F)c1)S(C)(=O)=O	18	0	0	0	0	0	2	9	14	15
Cn1ccc2ncnc(Oc3ccc(NC(=O)Nc4cc(C(C)(C)C)on4)c(Cl)c3)c21	33	76	10	8	0	0	5	0	14	12
C[C@@H]1CNc2c(sc3ccc4nc(-c5ccc(O)cc5)ccc4c23)C(=O)N1	14	0	0	48	72	0	58	13	0	16
O=C(Nc1n[nH]c2cc(-c3ccco3)ccc12)C1CC1 [SB-737447]	0	0	0	31	46	0	0	0	0	100
Nc1nccc(-c2ccc3c(N)n[nH]c3c2)n1 [GSK1034945]	0	0	4	41	15	0	73	10	7	0
CN1CCN(CCNc2nc3cc(Oc4ccc(NC(=O)Nc5cc(C(F)(F)F)ccc5F)cc4)ccc3[nH]2)CC1.Cl.Cl [GW768504]	0	0	0	0	6	0	0	0	0	4
O=C(NOCC1CC1)c1cc(Br)c(F)c(F)c1Nc1ccc(I)cc1Cl	0	0	0	0	0	0	0	0	0	0
CCOC(=O)N1CCC(n2cnc(-c3ccc(F)cc3)c2-c2ccnc(N)n2)CC1 [SB-219952]	13	14	0	0	19	32	0	48	3	0
Cc1nnc(-c2ccc3occ(-c4ccc(S(C)=O)cc4)c3n2)o1 (stereo not drawn)	0	0	0	0	0	0	0	0	17	3
CS(=O)(=O)c1cccc(CNc2nc(Nc3ccc4c(c3)[C@@H]3C[C@@H]4CNC3=O)ncc2C(F)(F)F)c1	4	0	0	0	0	0	0	19	0	0
Cc1cccc2c(-c3ccncc3)c(-c3ccc(F)cc3)nn12.Cl [GW461487]	15	14	0	0	0	0	52	0	4	20
CCn1c(-c2nonc2N)nc2cncc(CNC3CCNCC3)c21.Cl [SB-747651]	0	10	0	4	0	14	48	30	22	0
Cl.c1ccc(Oc2ccc(Nc3ccnc4cc(-c5ccc(CN6CCNCC6)o5)ccc34)cc2)nc1 [GW567142]	4	0	92.7	0	0	76	38	0	20	0

SMILES	%Inh [1] [%]	%Inh [2] [%]	%Inh [3] [%]	%Inh [4] [%]	%Inh [5] [%]	%Inh [6] [%]	%Inh [7] [%]	%Inh [8] [%]	%Inh [9] [%]	%Inh [10] [%]
FC(F)(F)c1cc(Br)cc(Nc2nccc(-c3cnn4ncccc34)n2)c1 [GW810578]	10	0	0	0	0	0	16	29	5	18
CCn1c(-c2nonc2N)nc2cncc(Br)c21 [SB-738004]	27	0	10	0	0	47	93.7	34	15	16
COc1ccc(Nc2nccc(N3CCC(NC(=O)c4cccc(C#N)c4)C3)n2)cc1 (stereo not drawn) [GSK1379730]	0	0	8	0	0	28	53	13	0	0
CC(C)c1nc(-c2cccc(NS(=O)(=O)c3ccccc3)c2)c(-c2ccnc(Nc3ccc4c(c3)CN(C)CC4)n2)s1 [GSK1649598]	96.2	99.9	99.4	24	46	84	82	0	42	11
Cn1ccc2ncnc(Oc3ccc(NC(=O)Nc4ccnc(C(F)(F)F)c4)c(Cl)c3)c21	17	45	0	0	0	0	5	0	0	31
Cn1ccc2ncnc(Oc3ccc(NC(=O)Nc4cccc(C(F)(F)F)c4)c(F)c3)c21	1	62	0	0	2	30	0	0	12	11
Cc1ccc(C(=O)Nc2ccc(Oc3ccc4nc(NC(=O)C5CC5)cn4c3)c(F)c2)c(=O)n1-c1ccccc1	73	57	88	0	0	0	0	0	0	0
OCCn1cc(-c2cnc3nnn(Cc4ccc5ncccc5c4)c3n2)cn1	0	1	0	22	0	0	0	0	4	0
CS(=O)c1ccc(-c2coc3ccc(-c4n[nH]c(=O)o4)cc23)cc1 (stereo not drawn)	0	12	0	0	2	20	14	14	0	12
Cn1ccc2ncnc(Oc3ccc(NC(=O)Nc4cccc(C(F)(F)F)c4)c(Cl)c3)c21	15	46	5	0	0	0	0	16	16	1
Cc1ccc2c(-c3ccnc(Nc4ccc(C(F)(F)F)cc4)n3)cnn2n1 [GW819776]	0	0	4	0	14	0	6	0	0	0
COc1cccc(OC)c1C(=O)Nc1cccc(-c2nn3ccccc3c2-c2ccnc(Nc3cccc(F)c3)n2)c1 [GSK361065]	21	17	19	0	16	0	11	0	13	0
Cl.Cl.NC[C@H](CC1CCCCC1)NC(=O)c1ccc(-c2ccnc3[nH]ccc23)s1 [GSK1581428]	2	0	5	11	17	0	44	0	36	9
O=C(NCC1CC1)c1ccc(-c2cc(C(=O)NC3CC3)ccc2F)cc1 [GW810445]	0	0	0	0	0	0	22	21	0	0
O=c1[nH]cc(-c2ccc(O)cc2)c2sc(-c3ccncc3)cc12 [GSK1033723]	18	1	7	29	0	0	15	0	20	1
CN(c1ccccc1CNc1nc(Nc2ccc3c(c2)CC(=O)N3)ncc1C(F)(F)F)S(C)(=O)=O	39	0	0	14	36	0	0	0	0	0
